From PubChem BioAssay
HRas wt GTP bind – modulators of GTP binding to HRas wildtype, primary screen, biochemical, bead-based flow cytometry, multiplex | GTPase HRas (Homo sapiens), P01112 | GST-Ras wt beads, Bodipy-FL-GTP binding; actives lie on both sides | GTP binding activity, % at 10 µM | 0.14% of 190,000 active;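 active = GTP binding activity at least 20% away from the 100% baseline, either lowered as inhibitor or raised as activator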;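 also: 0% = unlabeled GTP competition control and 100% = no-compound control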
Target sequence (P01112 whole entry, looked up): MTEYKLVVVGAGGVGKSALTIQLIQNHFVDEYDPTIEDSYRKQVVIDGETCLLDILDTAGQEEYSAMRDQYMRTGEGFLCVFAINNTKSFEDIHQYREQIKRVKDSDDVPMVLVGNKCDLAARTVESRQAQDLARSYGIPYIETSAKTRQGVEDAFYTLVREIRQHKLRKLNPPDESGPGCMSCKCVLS
Rab2 wt GTP – modulators of GTP binding to Rab2A wildtype, primary screen, biochemical, dog, bead-based flow cytometry, multiplex | GST-Rab2 wt beads, Bodipy-GTP binding | GTP binding activity, % at 10 µM | 0.19% of 190,000 active | AID 760, 2007;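 active = GTP binding activity at least 20 points away from 100%, either lowered or raised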;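 also: 0% = beads with excess unlabeled GTP and 100% = no-compound control corrected for plate trend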
Rac1 mut GTP – GTP binding modulators of activated mutant Rac1, primary screen, biochemical, bead-based flow cytometry, multiplex, fluorescent GTP; Ras-related C3 botulinum toxin substrate 1 (Homo sapiens), P63000; GST-Rac1 activated beads; actives lie on both sides; 100% means binding = to untreated wells; percent activity (GTP binding), % at 10 µM; 0.11% of 190,000 active; AID 764, 2007;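 active = GTP binding at least 20 percentage points away from the 100% baseline, in either direction, so actives lie on both sides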
Rac1 wt GTP bind – wildtype Rac1 GTP binding modulators, primary screen, biochemical, GST-Rac1 beads, flow cytometry, multiplex; 0.27% of 190,000 active; AID 757, 2007; GTP binding activity (% of control), % at 10 µM; Ras-related C3 botulinum toxin substrate 1 (Homo sapiens), P63000; fluorescent GTP binding; actives lie on both sides; 0 = cold GTP competed, 100 = untreated;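 active = GTP binding activity at least 20 points away from the 100% control level, either lower or higher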
Cdc42 wt GTP – modulators of GTP binding to wildtype Cdc42, primary screen, biochemical, multiplex bead flow cytometry, Bodipy-GTP; percent activity (GTP binding), % at 10 µM; GST-Cdc42 beads; actives lie on both sides; 0.2% of 190,000 active; AID 761, 2007;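 active = percent activity GTP binding at least 20 points away from the 100% baseline, either down as inhibitor or up as activator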;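 also: median bead fluorescence of bound Bodipy-FL-GTP at 100 nM; 0% = excess unlabeled GTP control and 100% = no compound control; below 100% means less GTP binding so inhibitor and above means activator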
Target sequence (P60953 whole entry, looked up): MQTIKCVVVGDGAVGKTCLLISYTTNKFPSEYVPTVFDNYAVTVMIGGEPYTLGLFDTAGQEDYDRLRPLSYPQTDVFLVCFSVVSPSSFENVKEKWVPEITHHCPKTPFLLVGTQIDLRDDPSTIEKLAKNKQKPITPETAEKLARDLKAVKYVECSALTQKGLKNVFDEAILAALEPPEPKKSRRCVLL
Rab7 wt GTP bind – modulators of GTP binding to Rab7, primary screen, biochemical, wildtype, multiplex bead flow cytometry; Rab7 GTPase wild type (dog), Bodipy-FL-GTP binding; 0.055% of 190,000 active; GTP binding activity (percent of control), % at 10 µM; GST-Rab7 beads, fluorescent GTP binding; actives lie on both sides; untreated = 100%, excess cold GTP = 0%;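 active = fluorescent GTP binding to Rab7 beads changed by at least 20 points from the 100% baseline, either direction, mostly lower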;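 also: median green fluorescence of bound Bodipy-FL-GTP per Rab7 bead population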
Starred values were filed as active, the others as inactive; [ ] = dose if it differs, or a comment. Hits are enriched below; roughly 0.4% of the tested compounds scored in any of these assays.

SMILES	HRas wt GTP bind	Rab2 wt GTP	Rac1 mut GTP	Rac1 wt GTP bind	Cdc42 wt GTP	Rab7 wt GTP bind
C#CC1(NC(=O)NC(C)C)CCCCC1	101	103	97	101	104	106
O=C(N/N=C/c1ccc2nccnc2c1)c1cccc([N+](=O)[O-])c1	88	86	89	77*	82	97
CCN(CC)c1ccc(-c2nn3c(-c4cccnc4)nnc3s2)cc1	73*	73*	84	83	72*	88
COc1ccc(CNS(=O)(=O)c2cccc(S(=O)(=O)N3CCOCC3)c2)cc1	100	100	99	102	100	102
Cc1ccc(Cl)cc1N1CCN(C(=O)CN(C2CCCCC2)S(C)(=O)=O)CC1	101	99	100	104	103	98
Cn1c(SCc2cccc([N+](=O)[O-])c2)nc2c(c1=O)SCC2	96	95	93	96	94	100
CN1CCS/C1=C/C=C1/SC(=S)N(Cc2ccccc2)C1=O	97	99	98	97	95	100
Cc1ccc(NS(=O)(=O)c2cc(NC(=O)c3ccc4c(c3)NC(=O)CS4)ccc2Cl)c(C)c1	116	129*[activator]	102	110	113	113
S=C(Nc1ccc(Oc2ccccc2)cc1)NC1CCCCC1	107	115	107	141*[activator]	115	104
Cc1ccc(C(=O)c2ccccc2C(=O)O)c(O)c1	101	99	98	103	102	100
S=c1[nH]nc(-c2ccco2)n1-c1ccc(Cl)cc1	81	82	78*	82	82	82
N=C1/C(=C\c2ccc(SCc3ccco3)o2)C(=O)N=C2SC=NN12	74*	77*	81	76*	72*	88
COc1ccc(-n2cc(-c3ccccc3)c3c(=O)[nH]cnc32)cc1	108	106	104	121*[activator]	110	104
CSc1nnc(-c2cc(Br)ccc2N=Cc2c(C)[nH]n(-c3ccccc3)c2=O)c(=O)[nH]1	85	81	80	88	78*	93
COc1cc(/C=N/NC(=O)CCN2CCN(Cc3ccccc3)CC2)cc(OC)c1OC	100	101	101	100	99	97
CCn1c(=N)c(S(=O)(=O)c2ccc(C)cc2)cc2c(=O)n3ccccc3nc21	84	84	90	74*	81	95
COC(=O)c1ccc(/C=N/Nc2nc(-c3ccc(Cl)cc3Cl)cs2)cc1	121*[activator]	123*[activator]	119	130*[activator]	127*[activator]	124*[activator]
Cc1c(C(O)CN2CCN(Cc3ccc4c(c3)OCO4)CC2)c2ccccc2n1C (stereo unspecified)	100	99	99	103	100	99
CCNC(=O)NC(=O)C(C)Oc1ccc(Br)cc1Br (stereo unspecified)	91	93	92	94	94	93
O=C(CCCCCNc1nc(=S)[nH]c2ccccc12)N1CCN(c2ccccn2)CC1	91	91	98	91	91	94
CCn1c(O)c(/C=C/C=C/C=Nc2ccccc2)sc1=S	96	98	93	94	95	102
O=C(O)C1C2C=CC(C2)C1C(=O)N1CCOCC1 (stereo unspecified)	43*	36*	37*	33*	39*	22*
COc1cc(OC)nc(Oc2cc(/C=N/O)ccc2OC)n1	96	97	96	100	99	100
CCc1ccccc1NC(=O)N1C2CCCC1CC(NC(C)=O)C2 (stereo unspecified)	104	108	107	139*[activator]	126*[activator]	95
Cn1c(=O)n(Cc2ccc(F)cc2)c(=O)c2c1nc1n2CCN1Cc1ccco1	81	77*	89	75*	80	92
SMILES	HRas wt GTP bind	Rab2 wt GTP	Rac1 mut GTP	Rac1 wt GTP bind	Cdc42 wt GTP	Rab7 wt GTP bind
N#Cc1c(=O)c2nc(NCCCO)ncc2n2c(=O)c3ccccc3[nH]c12	91	86	93	103	84	96
c1ccc(CN2CCN(CCOCCOc3cccc4ccccc34)CC2)cc1	83	78*	80	88	80	87
O=C(Nc1nnc(-c2ccc3c(c2)OCCO3)o1)c1ccc(Cc2ccccc2)cc1	85	81	79*	92	80	86
OC(c1cccc(OCc2ccccc2)c1)c1nnc(-c2ccccc2)o1 (stereo unspecified)	97	97	95	103	100	98
FC(F)(F)c1cc(-c2cccs2)nc2nc(N3CCOCC3)sc12	102	97	99	97	98	101
O=C(CCn1c(=S)oc2ccccc21)Nc1cccc(O)c1	97	95	94	102	95	98
Cc1cc(C)n2nc(SCC(=O)Nc3ccccc3)nc2n1	96	97	96	99	97	96
COc1ccc([N+](=O)[O-])cc1NC(=S)NC(NC(=O)Cc1ccc(OC)c(OC)c1)C(Cl)(Cl)Cl (stereo unspecified)	57*	55*	79*	74*	54*	90
COc1cccc(OCC(=O)NNC(=S)Nc2ccc(Cl)cc2Cl)c1	93	93	84	92	85	103
O=C(O)c1ccc(N2CCCCS2(=O)=O)cc1	95	97	98	98	97	94
O=C(OCCN1CCCCC1)c1cc2ccccc2o1	106	106	102	123*[activator]	114	102
COc1ccc(/C=N/NC(=O)c2ccco2)cc1Cn1nc(C)c([N+](=O)[O-])c1C	96	98	94	95	96	97
S=C(Nc1ccccc1)N1N=C(c2cccs2)CC1c1cccs1 (stereo unspecified)	95	93	95	98	96	93
CCc1nnc(NS(=O)(=O)c2ccc(Nc3ccc4nonc4c3[N+](=O)[O-])cc2)s1	77*	76*	83	77*	81	87
Cc1cc2cc(C=C(C#N)C#N)c(Cl)nc2cc1C	96	99	97	98	101	99
Cc1ccc(NC(=O)CN2C(=O)S/C(=C\c3ccc(-c4cccc(C(=O)O)c4C)o3)C2=O)cc1C	89	82	82	84	79*	97
CCOC(=O)N1CCN(/C=C(\C#N)c2nc3ccccc3s2)CC1	121*[activator]	129*[activator]	118	124*[activator]	114	120*[activator]
Cc1ccc(N=Nc2c(N)[nH]n3c(=O)c4c(nc23)CCCC4)cc1	86	82	86	75*	86	91
